# Assay results from PubChem BioAssay (EPA / NIEHS).
# Results filed as inconclusive are left out. The source made the active and inactive calls. Rule for the calls: active = hit-call score of the fitted dose curve at least 0.9, where 1 is the maximum; inconclusive = response in the unintended direction; inactive = score below 0.9.
# Test system: not listed separately
# Experiment: TOX21_p53_BLA_p4_viability: Viability Assessment in the Tox21 HCT-116 p53 Agonism Beta-lactamase Assay, Phase 4 (AID 2283597);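 note: hits lower the luminescence signal meaning cytotoxicity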
# In short: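 In this multiplexed secondary endpoint, HCT116 cells (4000 per well, compound at 5 h, 16 h treatment) received CellTiter-Glo after the beta-lactamase read. Luminescence after 30 min RT reflects ATP, and falling signal marks cytotoxicity.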
row,SMILES,outcome
1,OCC(S)CS (centres undefined),inactive
2,CC(=O)OC[C@H]1O[C@@H](O[C@H]2[C@H](O)[C@@H](OC(=O)c3ccccc3C(=O)O)[C@H](O)O[C@@H]2COC(C)=O)[C@H](O)[C@@H](OC(=O)c2ccccc2C(=O)O)[C@@H]1O,inactive
3,CN1CCN(CC(=O)N2c3ccccc3C(=O)Nc3cccnc32)CC1,inactive
4,CC(C)C(=O)OC(=O)C(C)C,inactive
5,CCCCCCCN(CC)CCCC(O)c1ccc(NS(C)(=O)=O)cc1 (centres undefined),inactive
6,CC1COc2ccccc2N1 (centres undefined),inactive
7,CCCCCCC,inactive

# Target: Cellular tumor antigen p53 (Homo sapiens) (UniProt P04637)
# Sequence (P04637 whole entry, looked up): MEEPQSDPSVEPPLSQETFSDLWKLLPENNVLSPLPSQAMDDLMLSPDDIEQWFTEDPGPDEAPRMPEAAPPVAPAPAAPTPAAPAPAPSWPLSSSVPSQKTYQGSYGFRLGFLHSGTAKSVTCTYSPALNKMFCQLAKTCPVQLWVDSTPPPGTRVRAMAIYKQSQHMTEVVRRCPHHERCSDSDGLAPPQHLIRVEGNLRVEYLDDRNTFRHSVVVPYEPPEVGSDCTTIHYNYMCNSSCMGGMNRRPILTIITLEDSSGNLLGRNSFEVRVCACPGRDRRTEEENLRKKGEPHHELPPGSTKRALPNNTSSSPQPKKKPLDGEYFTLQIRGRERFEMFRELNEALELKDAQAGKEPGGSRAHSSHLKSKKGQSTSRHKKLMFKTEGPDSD
# Experiment: TOX21_p53_BLA_p5_ratio: Tox21 HCT-116 p53 Agonism Beta-lactamase Assay, Ratio, Phase 5 (AID 2283599)
# In short: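 HCT-116 cells carrying a p53-inducible beta-lactamase reporter were seeded at 4000 cells/well and dosed after 5 h with compound in DMSO (217-fold dilution). After 16 h at 37C, CCF4-AM substrate was added for 2 h, and the 460/530 nm emission ratio was scored as gain-of-signal versus DMSO.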
row,SMILES,outcome
1,CC(C)N=c1cc2n(-c3ccc(Cl)cc3)c3ccccc3nc-2cc1Nc1ccc(Cl)cc1,inactive
2,CCNC(=O)/C=C/c1cccc(Br)c1,inactive
3,CC(C)(C)CC(C)(C)c1cc(Cc2cc(C(C)(C)CC(C)(C)C)cc(-n3nc4ccccc4n3)c2O)c(O)c(-n2nc3ccccc3n2)c1,inactive
4,CCOC(=O)[C@H](CCc1ccccc1)N[C@@H](C)C(=O)N1Cc2ccccc2C[C@H]1C(=O)O,inactive
5,NC(=O)CCCCC(N)=O,inactive
6,CCCCCCCCCCCCC(=O)O,inactive
7,CNc1cc(OC)c(C(=O)N[C@H]2CCN(Cc3ccccc3)[C@H]2C)cc1Cl,inactive
8,OCCN1C[C@H](O)[C@@H](O)[C@H](O)[C@H]1CO,inactive
9,CC(C)(C)NC[C@H](O)COc1cccc2c1CCCC2=O,inactive
10,Cc1ccc(NC(=O)N(C)C)cc1NC(=O)N(C)C,inactive
11,OCCN1CCN(CCCN2c3ccccc3C=Cc3ccccc32)CC1,inactive
12,OCC(S)CS (centres undefined),inactive
13,CC(C)C(=O)OC(=O)C(C)C,inactive
14,CCCCCCC,inactive

# Test system: not listed separately
# Experiment: TOX21_p53_BLA_p5_viability: Viability Assessment in the Tox21 HCT-116 p53 Agonism Beta-lactamase Assay, Phase 5 (AID 2283600)
# In short: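 Here cell health was gauged by ATP levels in wells holding 4000 cells, each treated 16 h with DMSO-delivered compounds at 217-fold dilution; reduced luminescence marked toxicity.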
row,SMILES,outcome
1,CC(C)N=c1cc2n(-c3ccc(Cl)cc3)c3ccccc3nc-2cc1Nc1ccc(Cl)cc1,inactive
2,C[N+](C)(C)CCCCCCCCCC[N+](C)(C)C,inactive
3,CCNC(=O)/C=C/c1cccc(Br)c1,inactive
4,CC(C)(C)CC(C)(C)c1cc(Cc2cc(C(C)(C)CC(C)(C)C)cc(-n3nc4ccccc4n3)c2O)c(O)c(-n2nc3ccccc3n2)c1,inactive
5,CCOC(=O)[C@H](CCc1ccccc1)N[C@@H](C)C(=O)N1Cc2ccccc2C[C@H]1C(=O)O,inactive
6,NC(=O)CCCCC(N)=O,inactive
7,CC(N)CCCC(C)(C)O (centres undefined),inactive
8,CCCCCCCCCCCCC(=O)O,inactive
9,CCN(CC)CCNC(=O)c1cc(Br)c(N)cc1OC,inactive
10,CCC(C)(C)OC(=O)N[C@@H](Cc1c[nH]c2ccccc12)C(=O)N[C@@H](CCSC)C(=O)N[C@@H](CC(=O)O)C(=O)N[C@@H](Cc1ccccc1)C(N)=O,inactive
11,CNc1cc(OC)c(C(=O)N[C@H]2CCN(Cc3ccccc3)[C@H]2C)cc1Cl,inactive
12,OCCN1C[C@H](O)[C@@H](O)[C@H](O)[C@H]1CO,inactive
13,CC(C)(C)NC[C@H](O)COc1cccc2c1CCCC2=O,inactive
14,Cc1ccc(NC(=O)N(C)C)cc1NC(=O)N(C)C,inactive
15,OCCN1CCN(CCCN2c3ccccc3C=Cc3ccccc32)CC1,inactive
16,CNC(=O)C[C@@H](N)C(=O)N[C@@H](C(=O)N[C@@H]1C(=O)N2[C@@H]1SC(C)(C)[C@@H]2C(=O)O)c1ccc(O)cc1,inactive
17,OCC(S)CS (centres undefined),inactive
18,N=C(N)N,inactive
19,O=C(O)c1cc(=O)c2ccccc2o1,inactive
20,CC(C)CN(C[C@@H](O)[C@H](Cc1ccccc1)NC(=O)O[C@@H]1CCOC1)S(=O)(=O)c1ccc(N)cc1,inactive
21,CN1CCN(C(=O)C2CCCCC2)CC1,inactive
22,CCCCOC(=O)CO,inactive
23,NC/C=C/C(=O)O,inactive
